# Screens deposited in PubChem BioAssay by Paczesny and Yang Labs, IUPUI and University of Michigan.
# Shown is part of a subset that was picked to be rich in hits.
# ST2 inh: inhibitors of human ST2 (IL1RL1) binding to IL-33. Q01638. AlphaLISA ST2-Fc/biotin-IL-33 interaction, 1 h. inhibition, % for hits at 17 µM. 78,000 tested, 2.3% active. AID 1259354; in the data active = inhibition above about 30%
# Target sequence (Q01638 whole entry, looked up): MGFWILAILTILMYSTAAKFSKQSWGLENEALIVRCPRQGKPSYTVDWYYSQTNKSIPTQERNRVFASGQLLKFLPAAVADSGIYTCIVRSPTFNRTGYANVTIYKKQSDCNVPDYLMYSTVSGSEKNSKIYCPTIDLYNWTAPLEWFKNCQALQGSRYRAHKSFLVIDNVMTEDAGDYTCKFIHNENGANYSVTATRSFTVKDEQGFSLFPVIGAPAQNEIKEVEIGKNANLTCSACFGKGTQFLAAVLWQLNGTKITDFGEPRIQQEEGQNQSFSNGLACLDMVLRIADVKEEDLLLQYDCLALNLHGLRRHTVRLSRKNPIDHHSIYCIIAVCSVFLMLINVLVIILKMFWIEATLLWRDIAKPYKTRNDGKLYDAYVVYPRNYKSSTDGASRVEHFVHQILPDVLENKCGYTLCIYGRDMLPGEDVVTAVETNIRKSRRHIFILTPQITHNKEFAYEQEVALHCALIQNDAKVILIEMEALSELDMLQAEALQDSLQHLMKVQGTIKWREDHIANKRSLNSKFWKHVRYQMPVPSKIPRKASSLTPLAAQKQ
# * marks the source's active call; other numbers are inactive results; i = inactive.
SMILES,ST2 inh
Cc1cccc(N2CCN(C(=O)c3cc(-c4ccncc4)nc4ccccc34)CC2C)c1 (stereo not drawn),i
Clc1cccc(N2CCN(Cc3ccsc3)CC2)c1,i
CCOC(=O)Cn1c(=O)n(-c2ccc(F)cc2)c2nc(-c3ccccc3OC)nc(C(N)=O)c21,i
O=C(O)CN1C(=O)c2ccc(Br)cc2C1=O,i
COC(=O)c1ccc2c(=O)n(CCc3ccccc3)c(=O)[nH]c2c1,i
COc1ccc(NCCNc2ccc(OC)cc2)cc1,48%*
COC(=O)c1ccc(S(=O)(=O)c2ccc(C)cc2)c(N)c1,i
O=C(/C=C/c1ccccc1)Nc1cc2ccccc2oc1=O,i
CCc1ocnc1C(=O)NCc1cccnc1N1CCOCC1,i
Cc1nc2c(ccc3nc(NC(=O)c4ccc(C#N)cc4)sc32)s1,35%*
CCSCCOC(=O)C1=C(C)NC2=C(C(=O)C(C(=O)OC)C(C)C2)C1c1ccccc1Cl (stereo not drawn),i
O=C(NCCn1cc(SCC(=O)N2CCCCC2)c2ccccc21)c1ccc(F)cc1,i
Clc1ccccc1OCCCCN1CCNCC1,i
CCOC(=O)c1sc(NC(=O)c2cc(=O)c3ccccc3o2)nc1C,i
COc1ccc(OC)c(-n2c(=O)[nH]c3cc(C(=O)O)ccc3c2=O)c1,i
CC1=C(C#N)c2nc(N)c(C#N)c(C)c2/C1=C\c1ccccc1[N+](=O)[O-],i
CCOc1ccc(S(=O)(=O)N=C2C=C(Nc3ccc(O)cc3)C(=O)c3ccccc32)cc1,84%*
O=[N+]([O-])CC(SCCO)c1ccc(O)cc1 (stereo not drawn),i
CCOc1c(Cl)cnn(-c2ccccc2)c1=O,i
COc1ccccc1NS(=O)(=O)c1cc([N+](=O)[O-])ccc1C,i
Clc1ccc(OCCn2nc3ccccc3n2)cc1,i
O=C(c1cc2sccc2[nH]1)N(Cc1cccnc1)CC1CCCN(C2CCCCC2)C1 (stereo not drawn),i
O=c1c2sccc2n(Cc2ccccc2)c(=O)n1-c1cc(F)ccc1F,i
CCOC(=O)N1CCN(CC(C)c2ccccc2)CC1 (stereo not drawn),i
Cn1c(=O)c2c(SCc3cccnc3)nc(-c3ccc(F)cc3)nc2n(C)c1=O,i
SMILES,ST2 inh
COc1cccc(CC2=NOC(C(=O)NCc3cccc(F)c3F)C2)c1 (stereo not drawn),i
O=C(COC(=O)c1ccc(Cl)cc1)c1ccc(Br)cc1,i
COc1ccc(-n2ccc3ccccc32)cc1,i
COc1ccc(OC)c(N2C(=O)C3[C@H](C2=O)C2c4ccccc4C3(C(=O)O)c3ccccc32)c1 (stereo partly drawn),i
CN1CCCN(Cc2cccc([N+](=O)[O-])c2)CC1,i
COc1ccc(N2C(=O)c3cccnc3C2=O)c(OC)c1,i
CC(=O)Nc1ccc(-c2nc3ccc(NC(C)=O)cc3[nH]2)cc1,i
O=C(Nc1c2c(nn1-c1ccc(Cl)cc1)CSC2)c1c(F)cccc1F,i
Cn1c(=O)c2c(nc(Br)n2Cc2cccc(Br)c2)n(C)c1=O,i
O=C(NCc1ccc(Cl)cc1)C(=O)Nc1ccc([N+](=O)[O-])cc1,i
O=C(CN1C(=O)c2ccccc2C1=O)Nc1nc(-c2ccncc2)cs1,36%*
CC(=O)Nc1ccc(NC2=CC(=NS(=O)(=O)c3ccc(C)cc3)c3ccccc3C2=O)cc1,48%*
C=C(C)COc1ccccc1C(=O)N[C@H]1COC[C@@H]1OCC,i
O=C(CN1CCN(Cc2cccc(Cl)c2)C1=O)N1CCOCC1,i
CN(Cc1ncccc1C(=O)O)Cc1nc2ccccc2n1C,i
NC(=O)CCc1c[nH]c2ccccc12,i
CCN(CC)c1ccc(N=Cc2ccccc2O)cc1,79%*
COc1ccc(-c2cc(C(=O)Nc3cc(Br)ccc3O)no2)cc1,35%*
O=C(Nc1ccc(SC(F)F)cc1)C1=NCCN1,i
Cc1ncccc1C(=O)N1CCC(Cc2ccccc2Cl)(C(=O)O)CC1,i
Cc1cccc(NC(=O)c2cc3c([nH]c4ccccc43)c(C)n2)c1C,i
FC(F)(F)c1cccc(-c2ncnn2-c2ccc(Br)nc2)c1,i
CCOc1ccc(C2C3=C(CCCC3=O)Nc3nc(SCc4ccccc4)[nH]c(=O)c32)cc1 (stereo not drawn),i
COC(=O)c1ccc(CSc2nc3c(c(=O)n2-c2ccc(C)cc2)SCC3)o1,i
O=S(=O)(c1ccc(Cl)cc1)N(CCCN1CCOCC1)Cc1cccs1,i
SMILES,ST2 inh
COc1cc(N2CCC(Cn3cc(CO)nn3)CC2)ncn1,65%*
Cn1c(OCc2cccnc2)nc2c1c(=O)n(Cc1ccc(Cl)cc1)c(=O)n2C,i
COc1ccc(-c2nc3s/c(=C\c4ccc(OC)c(OC)c4)c(=O)n3n2)cc1,38%*
COc1cc(/C=C2\C(=O)N(c3ccc(C(=O)O)cc3)N=C2C)cc(Cl)c1O,i
CC(=O)Nc1ccc(S(=O)(=O)N2CCN(Cc3ccc(F)cc3)CC2)cc1,i
CC1CCN(C(=O)Cn2c(=O)n(-c3ccc(F)cc3F)c(=O)c3sccc32)CC1,i
Cc1cc(Nc2ccccc2)nc(Nc2ccc(NC(=O)c3ccccc3)cc2)n1,32%*
CC(=O)Nc1cccc(Oc2ncnc3sc4c(c23)CCCC4)c1,i
CCC1(O)CCCN(CCC(=O)Nc2ccc(OC)cc2C)C1 (stereo not drawn),i
CC1CCc2oc3cc([N+](=O)[O-])cc([N+](=O)[O-])c3c2C1 (stereo not drawn),59%*
O=C1OC(c2cccc(I)c2)=N/C1=C\c1ccc([N+](=O)[O-])cc1,i
N#C/C(=C/c1cn(Cc2ccc(Cl)cc2Cl)c2ccccc12)C(=O)NCC1CCCO1 (stereo not drawn),32%*
Cc1cccc(C)c1NC(=O)c1ccco1,i
Cc1ccc(-c2ccc(CCC(=O)O)[nH]2)cc1,35%*
CC(C)(C)c1ccc(C(=O)N2CCN(c3ccc([N+](=O)[O-])c(NCc4ccco4)c3)CC2)cc1,31%*
CC(=O)N1CCc2c(nc(N(C)C)nc2N(C)Cc2cc(C3CC3)n[nH]2)C1,i
O=C1CSC(c2ccccc2Cl)N1c1ccccc1 (stereo not drawn),i
COc1cc(NC(=O)c2ccc(-c3ccccc3)cc2)c(OC)cc1Cl,i
O=C(COc1ccccc1)N[C@H]1CO[C@H]2[C@@H]1OC[C@@H]2Nc1nccc(-c2ccc(-c3ccccc3)cc2)n1,i
CCOc1ccccc1C1c2[nH]c3ccccc3c2CCN1C(=O)c1nc2ncccn2n1 (stereo not drawn),i
COc1cc(-c2[nH]nc3c2C(c2ccccc2Cl)C(C#N)=C(N)O3)cc(OC)c1OC (stereo not drawn),i
COc1ccc2oc(=O)c(C(=O)Nc3ccc([N+](=O)[O-])cc3)cc2c1,i
COc1ccc(C2=NN(S(=O)(=O)c3ccccc3)C(c3ccc(Br)cc3)C2)cc1 (stereo not drawn),i
CC1CN(C)C(C)c2c1oc1ccc([N+](=O)[O-])cc21 (stereo not drawn),43%*
COC(=O)c1c(NC(=O)COc2ccc(C(C)(C)C)cc2)sc2c1CCC2,i
Fc1cnc(-c2ccc(-c3ccn[nH]3)cc2)nc1N1CCOCC1,i
C[C@@H]1C(=O)O[C@H]2[C@H]1CC[C@@]1(C)Cc3sc(NC(=O)c4ccc(N(C)C)cc4)nc3[C@@H](C)[C@H]21,i
Cc1cccc2nc(C(=O)N3CC(c4ccncc4)C3)cn12,i
CCOc1ccc2sc(C=NCCc3ccccn3)c(O)c2c1,i
